In all, about 33,000 compounds went through this assay and about 95 (0.3%) were called active. This is one part of a sample in which actives are shown more often than they occur. Values without a mark were called inactive.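 Rule for the calls: active = inhibition above 40% in the primary screen; inactive = the rest.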

The term inhibition denotes the relative decrease from the control value, in per cent.

The target in the experiment is Coagulation factor XI (Homo sapiens) (UniProt P03951). The experiment in a line: human FXIa protease inhibitors, primary screen, biochemical, single compound per well (AID 687).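 Note: 0% = enzyme without compound and 100% = blank wells lacking enzyme.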 Particulars: purified human FXIa, fluorogenic AMC substrate cleavage; at 10 µM; hits give high values.
Sequence of Coagulation factor XI (Homo sapiens) (P03951 19-387 limits assumed): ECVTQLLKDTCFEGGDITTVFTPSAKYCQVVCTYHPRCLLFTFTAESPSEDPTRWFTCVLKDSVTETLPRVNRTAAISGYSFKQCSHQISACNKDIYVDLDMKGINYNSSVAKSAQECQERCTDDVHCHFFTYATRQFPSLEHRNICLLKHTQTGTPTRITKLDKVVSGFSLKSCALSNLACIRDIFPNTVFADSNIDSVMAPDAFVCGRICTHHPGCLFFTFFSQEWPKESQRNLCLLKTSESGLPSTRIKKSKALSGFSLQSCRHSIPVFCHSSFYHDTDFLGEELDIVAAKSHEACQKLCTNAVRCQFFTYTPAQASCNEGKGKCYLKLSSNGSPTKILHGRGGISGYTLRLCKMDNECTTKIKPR
Sequence of Coagulation factor XI (Homo sapiens) (P03951 388-625 limits assumed): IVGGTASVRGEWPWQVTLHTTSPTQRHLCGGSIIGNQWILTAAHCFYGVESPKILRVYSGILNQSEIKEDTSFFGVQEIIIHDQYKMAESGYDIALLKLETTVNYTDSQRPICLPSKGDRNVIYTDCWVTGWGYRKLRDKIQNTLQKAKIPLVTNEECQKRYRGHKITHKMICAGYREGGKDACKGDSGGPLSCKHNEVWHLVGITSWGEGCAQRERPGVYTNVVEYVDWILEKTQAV
On to `CC(=O)Nc1ccc(NC(=O)CSCc2cnn(-c3ccccc3)c2-n2cccc2)cc1`, for which the inhibition is 6.64%.

Regarding `Cc1cc(C)n(-c2nnc(C)n2NC(=O)c2cccc(Cl)c2)n1`, the inhibition was -1.74%.

In the case of `Cc1cccc(N2CCN(C(=O)c3cnn4c(C(F)F)cc(-c5ccccc5)nc34)CC2)c1C`, the inhibition is 3.2%.

Regarding `CCc1ccc(CNC(=O)C2CC(=O)N(CCc3ccc(C)cc3)C2)cc1` (stereo unspecified), the inhibition is 1.74%.

`COC(=O)c1ccc(Sc2ccc(F)cc2)c(N)c1`: the inhibition is 1.93%.

Take `CCCC(O)(c1ccc(OC)cc1)C(CN(C)C)c1ccccc1` (stereo unspecified): the inhibition is -1.37%.

As for `O=C(NCc1ccc2c(c1)OCO2)C12CC3CC(CC(C3)C1)C2`, the inhibition is -3.87%.

`O=C(CN1CCCCCC1)N1c2ccccc2Sc2ccc(C(F)(F)F)cc21`: the inhibition was 2.04%.

Take `O=C(Nc1ccc(S(=O)(=O)N2CCc3ccccc3C2)cc1)c1ccccc1`: the inhibition is 4.52%.

Turning to `CC1(C)Cc2c(sc3nc(SCC(=O)NCc4ccccc4)n(-c4ccccc4)c(=O)c23)CS1`, the inhibition is 1.32%.

On to `CCNC(=O)N1CCNC(=O)C1CC(=O)Nc1ccc(C(=O)OCC)cc1` (stereo unspecified), for which the inhibition was -0.73%.

For `CCOc1cccc(NC(=O)Cn2nc(-c3ccc4c(c3)OCCO4)ccc2=O)c1`, the inhibition was -4.23%.

Turning to `O=C(CCN1C(=O)c2ccccc2C1=O)Nc1cccc(F)c1`, the inhibition is 21.9%.

For the compound `CC1(C)CC(=O)NC=C(c2ccccc2)C1`, the inhibition was 2.57%.

`CCOC(=O)C1=C(CSc2nccn2C)NC(=O)NC1c1ccc(OC)cc1` (stereo unspecified): the inhibition was -6.24%.

For `CC(=O)c1c(C)[nH]c(C(=O)NCc2ccc(C)cc2)c1C`, the inhibition was 4.49%.

For the compound `Cc1ccccc1N1CCN(CCCOc2ccc3c(C)cc(=O)oc3c2)CC1`, the inhibition is 3.75%.

On to `CCOC(=O)c1cnc2sccn2c1=O`, for which the inhibition was 6.51%.

In the case of `CC(C)(C)NC(=O)CN(Cc1cccs1)C(=O)CNS(=O)(=O)c1ccccc1`, the inhibition is -7.23%.

Consider `C=CCn1c(N)cc(=O)nc1SCC(=O)Nc1cccc2ccccc12`, for which the inhibition is 9.45%.

Turning to `COc1ccc(-c2cn(-c3ccc(C)cc3)c(=O)n2CC(=O)Nc2ccc(OC)c(OC)c2)cc1`, the inhibition was -1.74%.

As to `Cc1cc(C(=O)Nc2c(C)nn(Cc3ccccc3)c2C)on1`, the inhibition was 9.91%.

As for `O=C(COc1ccc(Cl)cc1)Nc1ccccc1CO`, the inhibition is 2.06%.

As for `COc1ccccc1Nc1nc(N)nc(CN(C)C2CCCCC2)n1`, the inhibition is -1.79%.

In the case of `COn1c(=O)c(=O)n(OC)c2ccccc21`, the inhibition was 3.76%.

For `O=c1c2ccccc2nc(N/N=C/c2ccccc2)n1O`, the inhibition was 6.82%.

As for `COc1ccc(-n2cnc3cc(NCc4ccco4)ccc32)cc1`, the inhibition was 4.4%.

As to `O=C(CCn1c(SCC(=O)c2ccccc2)nc2ccccc2c1=O)NCc1ccc(F)cc1`, the inhibition was -1.87%.

On to `Cc1ccc(CNC(=O)CCNS(=O)(=O)c2cccc3nonc23)cc1`, for which the inhibition was -10.4%.

With `COC(=O)C1=C(C)Nc2ncnn2C1c1cccnc1` (stereo unspecified), the inhibition is -8.85%.

On to `CCOc1c(Cl)cc(/C=N/O)cc1OC`, for which the inhibition is -2.81%.

With `O=C(O)CSCc1ccc(C(=O)O)o1`, the inhibition is 0.52%.

Consider `O=C(Cc1c(F)cccc1Cl)N1CCN(C(=O)c2ccco2)CC1`, for which the inhibition is 2.75%.

In the case of `Nc1nc(SCc2ccccc2Cl)n[nH]1`, the inhibition is -1.35%.

`COc1cccc(OC)c1C(=O)Nc1ccc(N2CCCCC2)cc1`: the inhibition was 4.14%.

As to `Cc1ccnc(NC(=O)c2ccc(NC(=O)c3ccco3)cc2)c1`, the inhibition was 1.44%.

Take `CN(C)CCNC(=O)C(C(=O)c1ccccc1)n1ccccc1=O` (stereo unspecified): the inhibition was -0.81%.

Regarding `COC(=O)C1C(=O)NCC1c1ccc(C)cc1` (stereo unspecified), the inhibition is 8.67%.

`Cc1nnc(SCC(=O)N2CCc3ccccc3C2)s1`: the inhibition is 21.3%.

Take `COc1ccc(-c2nnc(SCC(=O)c3ccc4c(c3)OCCO4)o2)cc1`: the inhibition was -2.7%.

For the compound `Cc1ccsc1C(=O)OCC(=O)c1cc2ccccc2o1`, the inhibition was 3.48%.

Turning to `CCCc1nc2oc3c(OCC)ncnc3c2c2c1COC(C)(C)C2`, the inhibition was 26%.

For the compound `CCOC(=O)c1cnc(SCC(=O)Nc2ccccc2C(=O)OC)nc1N`, the inhibition is -1.2%.

With `COC(=O)C1CCN(CC(N)=O)CC1`, the inhibition is -11.2%.

In the case of `CC(C)(C)c1cc(=O)n2c(nc3ccccc32)[nH]1`, the inhibition is 2.42%.

Regarding `OCCN1CCOCCOCCN(CCO)CCN(CCO)CC1`, the inhibition was 29.9%.

Take `COc1ccc(N/N=C2/CCCCC2=O)cc1`: the inhibition was 19.4%.

`Cc1cc(C(F)(F)F)n2ncc(-c3ccccc3)c2n1`: the inhibition is -2.08%.

Take `CCOCc1nnc(NC(=O)CSc2ccc(C)cc2)s1`: the inhibition is -2.27%.

`Nn1c(SCC(=O)NC2CCCC2)nnc1-c1ccccc1F`: the inhibition was -0.95%.

`CC(NC(=O)Nc1ccccc1)c1ccccc1` (stereo unspecified): the inhibition was -3.02%.

Consider `Cc1cccc(Cn2c(SCCO)nc3c2c(=O)n(C)c(=O)n3C)c1`, for which the inhibition was -5.34%.

In the case of `COC(=O)/C(=C\Nc1ccccc1)NC(=O)c1ccc(Cl)cc1Cl`, the inhibition is 7.22%.

As to `O=C(Nc1ccc(Sc2ccc(Br)cc2)cc1)c1ccco1`, the inhibition is 5.67%.

`CC(=O)Nc1cccc(Oc2cc(C#N)c(C#N)cc2N2CCOCC2)c1`: the inhibition is 2.12%.

Regarding `CC(=O)OC(C(=O)NCCc1ccccc1)c1cccnc1` (stereo unspecified), the inhibition is 4.94%.

On to `CC1CCC(N2CC(=O)N(Cc3ccc4c(c3)OCO4)C(c3ccc(F)cc3)C2=O)CC1` (stereo unspecified), for which the inhibition is 1.08%.

`C=CCC(NCc1ccco1)c1ccc(OC)cc1` (stereo unspecified): the inhibition was 4.05%.

For the compound `COc1ccc(N2CCN(C(=O)CCc3nc(-c4ccc(C)cc4)no3)CC2)cc1`, the inhibition is 8.76%.

For `CCOc1ccc(NC(=O)CCS(=O)(=O)c2ccc3c(c2)CCCN3C(=O)CC)cc1`, the inhibition was 19.3%.

Regarding `COCCCNC(=O)C1CC(=O)N(CCc2ccccc2)C1` (stereo unspecified), the inhibition was 7.75%.

Take `Cc1cccc(NC(=O)CN2C(=O)CNC2=O)c1`: the inhibition is 7.39%.

Consider `CC1CCC2(CC1)NC(=O)N(CC(=O)c1cccn1C)C2=O` (stereo unspecified), for which the inhibition was -10.7%.

Take `COC(C)(C)[C@]12CC(O)(C(C)C)ON1[C@H]1CCCCC1N2O` (stereo partly specified): the inhibition is 0.57%.

For `O=C(COc1ccc(Cl)cc1)NCCSc1ccccc1`, the inhibition was 6.47%.

On to `COc1ccc(Cl)cc1C(=O)Nc1ccc(N(C)C(C)=O)cc1`, for which the inhibition is 13.5%.

`O=C(O)CCN=C1CCc2ccccc2N1`: the inhibition is 5.95%.

For `Cc1ccc(S(=O)(=O)N2CCN(Cc3cccc(C)c3O)CC2)cc1`, the inhibition was -1.32%.

For the compound `O=C1CSC(c2ccc(Cl)cc2)N1` (stereo unspecified), the inhibition was -2.99%.

Consider `CCOC(=O)c1c(C)nc2c(c1C)c(=O)oc1ccccc12`, for which the inhibition is 43.4% (active).

As to `Cc1ccc(OCC(=O)N/N=C\c2ccco2)c(C)c1`, the inhibition was 8.22%.

Consider `CCOC(=O)c1ccc(COC(=O)c2cc(=O)[nH]c3ccccc23)o1`, for which the inhibition was 0.06%.

Regarding `COc1ccc(C(=O)NNC(=O)c2cnccn2)cc1[N+](=O)[O-]`, the inhibition was -1.41%.

For `C=CCN(C(=O)Cn1ncc2c1-c1cc(C)ccc1OC2)c1ccccc1`, the inhibition was 7.94%.

For `CCOC(=O)c1ccc(COC(=O)CCc2nc(-c3ccccc3)c(-c3ccccc3)o2)cc1`, the inhibition is -0.92%.

As for `Cc1cc(C)cc(OCc2nnc(SCC(=O)OC3CCCCC3)o2)c1`, the inhibition was 2.82%.

Source of the values: PubChem BioAssay AID687 (PCMD, 2007).
